From PubChem BioAssay
FAS-TE inh – inhibitors of human fatty acid synthase thioesterase domain; inhibition, % at 15 µM; actives 0.67% (n = 360,000); recombinant FAS-TE, OMFH fluorogenic substrate, fluorescence endpoint; P49327;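 active means compounds whose normalised, plate-corrected inhibition of enzyme fluorescence in the single-dose primary screen is 50% or more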
rCAG binder-1 – binds r(CAG) RNA repeats. r(CAG) RNA repeat, TO-PRO-1 dye displacement fluorescence. inhibition, % at 3 µM. actives 1.3% (n = 370,000);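 active means inhibition above the plate cutoff, the mean of all test compounds on that plate plus 3 SD, cut at about 35% in these data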;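 further: higher means more dye released from RNA so lower well fluorescence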
GRIN3A LBD mod – modulates the human NR3A ligand-binding domain. actives 2.5% (n = 340,000). NR3A LBD differential scanning fluorimetry, Tm shift; 0% = protein alone, 100% = glycine-bound protein. Tm shift relative to glycine control, % at 25 µM. AID 1259313;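 active means melting temperature shift of at least 10% of the positive control shift, at one fixed dose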
NadD block – NadD (S. aureus) enzyme inhibition; AID 602399; actives 0.78% (n = 360,000); purified NadD enzyme, colorimetric absorbance read-out; inhibition, % at 20 µM; in the data active means inhibition above about 26%
rCAG bind conf – r(CAG) RNA repeat binding, confirmation. shares compounds with rCAG binder-1. TO-PRO-1 dye displacement fluorescence. inhibition, % at 3 µM. actives 70% (n = 4,300). AID 652065;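 active means inhibition above a per-plate cutoff, the mean inhibition of sample wells plus 3 SD, cut at about 35% in these data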;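 further: loss of TO-PRO-1 fluorescence as compound displaces dye from 1x1 AA loop RNA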
dCAG dye counter – DNA CAG dye complex inhibition counter-screen. inhibition, % at 3 µM. actives 94% (n = 4,300). d(CAG) DNA oligo TO-PRO-1 dye displacement, fluorescence. shares compounds with rCAG binder-1;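 active means inhibition above its plate's cutoff, the mean test-well inhibition plus 3 SD, cut at about 4.8% in these data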;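 further: hits displace the dye from DNA and so lower well fluorescence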
dCAG dye DR – DNA CAG dye complex inhibition, dose response counter-screen; actives 20% (n = 250); DNA CAG/GTC duplex TO-PRO-1 dye displacement fluorescence; AID 686960; shares compounds with rCAG binder-1; IC50, µM; in the data active means IC50 below about 10 µM
dCAG TOPRO ctr – DNA CAG dye complex inhibition, late stage dose response; d(CAG) DNA duplex TO-PRO-1 dye displacement, fluorescence; shares compounds with rCAG binder-1; IC50, µM; AID 720649; actives 80% (n = 30)
rCAG binder-2 – r(CAG) repeat RNA binding, TO-PRO-1 displacement. AID 720651. actives 100% (n = 30). shares compounds with rCAG binder-1. IC50, µM. r(CAG) RNA TO-PRO-1 dye displacement, fluorescence
Each line names hits and unclear results; the compound was inactive in the other large screens (follow-up assays come after a bar, where shown). Most compounds without a hit are left out; they make up all but 4.3% or so of the library. Unless noted, how the calls were made is not given here.

COc1cccc(C(c2c(O)nc(SC)n(C)c2=O)c2c(O)nc(SC)n(C)c2=O)c1	none
COc1cccc(C(=O)/C=C/Nc2ccc(S(=O)(=O)Nc3cc(OC)nc(OC)n3)cc2)c1	rCAG binder-1 45.3 | rCAG bind conf 54.3 | dCAG dye counter 19.3
O=[N+]([O-])c1ccc(Cn2ccc3ccc(-c4ccc5ccn(Cc6ccccc6)c5c4)cc32)cc1	none (no result: FAS-TE inh, GRIN3A LBD mod, NadD block)
Cc1ccc(-n2nc3ccc(NC(=O)/C=C/c4ccco4)cc3n2)cc1	rCAG binder-1 38.5, GRIN3A LBD mod 23.8 | rCAG bind conf inactive | dCAG dye counter 10.5
CN(C(=O)c1ccc(NC(=O)Cc2cccc(NC(=O)C3CCCN(S(=O)(=O)c4cccc([N+](=O)[O-])c4)C3)c2)cc1)C1CC1 (configuration not stated)	none
Cc1ccc(S(=O)(=O)N2[C@@H](c3ccccc3)C(C(=O)O)=CC[C@H]2c2ccc(Cl)cc2)cc1	rCAG binder-1 58 | rCAG bind conf 72 | dCAG dye counter 34 | dCAG dye DR inactive
O=C(c1cc(C2CC2)on1)N(C1CCCCC1)C1CCCCC1	none (no result: FAS-TE inh, GRIN3A LBD mod, NadD block)
CC1(C(=O)NS(=O)(=O)c2ccc(C#N)cc2)CCN1C(=O)Cc1ccc(-c2ccccc2)cc1 (configuration not stated)	rCAG binder-1 42.2 (no result: GRIN3A LBD mod) | rCAG bind conf 42.6 | dCAG dye counter 11.3
Cc1c(C)c2c(OCC(=O)N[C@@H](Cc3ccccc3)C(=O)O)cc3c(c2oc1=O)CCC(C)(C)O3	rCAG binder-1 44.9 | rCAG bind conf 48.4 | dCAG dye counter 12.7
Cc1cc(S(=O)(=O)Nc2nc(CN3CCOCC3)nc3sc4c(c23)CCC4)ccc1F	rCAG binder-1 53.7 | rCAG bind conf 49.3 | dCAG dye counter 13.8
NC(=O)c1ccsc1NC(=O)COC(=O)Cc1ccccc1[N+](=O)[O-]	none (no result: GRIN3A LBD mod)
COc1ccc(Nc2nc(-c3ccccc3)c3ccccc3n2)cc1	none
Fc1ccc(CN2CCN(c3ncc(Cc4ccccc4)cn3)CC2)c(Cl)c1	none (no result: FAS-TE inh, GRIN3A LBD mod, NadD block)
O=C1NN(c2ccccc2)C(=O)/C1=C\c1ccc(-c2cc([N+](=O)[O-])ccc2O)o1	rCAG binder-1 36, GRIN3A LBD mod 23 | rCAG bind conf 44 | dCAG dye counter 19
Cc1nn(-c2ccccc2)c2sc(C(=O)NCc3ccc4c(c3)OCO4)cc12	none (no result: FAS-TE inh, GRIN3A LBD mod, NadD block)
O=C(O)CSc1nnc(-c2ccc(S(=O)(=O)N3CCCC3)cc2)n1Cc1ccco1	none
CCCN(CC1CC1)C(=O)c1ccc(CNC(=O)c2cccc(Br)c2)cc1	none (no result: FAS-TE inh, GRIN3A LBD mod, NadD block)
Nc1c(C(=O)N2CCN(CCc3ccccc3)CC2)cnn1-c1ccccc1	none (no result: FAS-TE inh, GRIN3A LBD mod, NadD block)
O=C(Nc1cc(C(=O)Nc2ccccc2C(=O)O)cc(C(=O)Nc2ccccc2C(=O)O)c1)c1ccccc1	rCAG binder-1 76.8 | rCAG bind conf 86.0 | dCAG dye counter 60.9
COc1ccc2c(c1)CNC2CS(=O)(=O)NCc1ccccc1 (configuration not stated)	none (no result: FAS-TE inh, GRIN3A LBD mod, NadD block)
COC(=O)[C@]12C[C@H](CC(=O)N3CCOCC3)C(=O)N(CCC3=CCCCC3)C1=C[C@H](C(C)C)O[C@@H]2C1CC1	none (no result: FAS-TE inh, GRIN3A LBD mod, NadD block)
C/C(=N\OCc1nc2ccccc2c(=O)n1/N=C/c1cc(C)cc([N+](=O)[O-])c1O)c1ccccc1	rCAG binder-1 56.1 | rCAG bind conf 63.5 | dCAG dye counter 25.4
O=S(=O)(Nc1nc2ccccc2nc1NCC1CCCO1)c1cccc(Cl)c1 (configuration not stated)	rCAG binder-1 54 | rCAG bind conf 40 | dCAG dye counter 10
C=CCNC(=O)NCC1CCN(Cc2ccc(OC)cc2)CC1	none (no result: FAS-TE inh, GRIN3A LBD mod, NadD block)
COc1ccc2[nH]c3c(c2c1)CCN[C@]31C(=O)N(c2ccccc2)c2ccccc21	none (no result: FAS-TE inh, GRIN3A LBD mod, NadD block)
CC(=O)Oc1cc(C)c(Cl)c2c(OC(C)=O)cc(C(C)=O)c(O)c12	rCAG binder-1 40.2 (no result: FAS-TE inh, GRIN3A LBD mod, NadD block) | rCAG bind conf inactive | dCAG dye counter 6.8
S=C1NC2(CCCC2)Nc2ccccc21	none
Cn1c(=O)oc2ccc(S(=O)(=O)Nc3ccc(Cl)cc3[N+](=O)[O-])cc21	none (no result: FAS-TE inh, GRIN3A LBD mod, NadD block)
NC(Cc1ccc(O)cc1)C(=O)NN=Cc1ccccc1Cl (configuration not stated)	none (no result: FAS-TE inh, GRIN3A LBD mod, NadD block)
CC1=C(C#N)c2nc(N)c(C#N)c(C)c2/C1=C\c1ccc(-c2ccccc2C(=O)O)o1	rCAG binder-1 46.2 | rCAG bind conf 69.4 | dCAG dye counter 32.1 | dCAG dye DR inactive | dCAG TOPRO ctr 2.83 | rCAG binder-2 1.11
CCOc1ccc([C@@H]2CC=C(C(=O)O)[C@H](c3ccc(Cl)cc3)N2S(=O)(=O)c2ccc(C)cc2)cc1	rCAG binder-1 59 | rCAG bind conf 74 | dCAG dye counter 37
O=C(N=Nc1c(O)[nH]c2ccc([N+](=O)[O-])cc12)c1cc(-c2ccccc2Cl)nc2ccccc12	none
COc1ccc(-c2nnc(SCC(=O)Nc3ccc(S(=O)(=O)Nc4nccs4)cc3)n2-c2ccc(OC)cc2)cc1	rCAG binder-1 64.2 (no result: FAS-TE inh, GRIN3A LBD mod, NadD block) | rCAG bind conf 57.9 | dCAG dye counter 27.8
O=C(NNc1nc2c(F)cccc2s1)c1cc(=O)c2ccccc2o1	rCAG binder-1 58 | rCAG bind conf 68 | dCAG dye counter 24
O=C(Cc1c(C(=O)O)[nH]c2ccc(Cl)cc12)Nc1ccc2c(c1)OCCO2	rCAG binder-1 50, GRIN3A LBD mod 12 | rCAG bind conf 42 | dCAG dye counter 8.4
COc1ccc(-c2noc(N3CCCC(C(=O)Nc4ccc(F)cc4F)C3)n2)cc1 (configuration not stated)	none
COc1ccc2c(c1)CC/C(=C/c1ccco1)C2=O	none
COc1cccc(CN2c3ccc(Br)cc3C(=O)CS2(=O)=O)c1	rCAG binder-1 52 | rCAG bind conf 39 | dCAG dye counter 16
COc1ccc(C(=O)N/N=C/c2ccc(OC)c(COc3ccccc3)c2)cc1	none
Cc1ccc(-c2nc3ncccn3c2NC(=O)c2ccccc2)cc1	none (no result: FAS-TE inh, GRIN3A LBD mod, NadD block)
COc1cccc(C(CC2=CCCCC2)NC(=O)C(F)(F)F)c1 (configuration not stated)	none (no result: FAS-TE inh, GRIN3A LBD mod, NadD block)
Cc1ccc(S(=O)(=O)N2[C@@H](c3ccc(C(C)(C)C)cc3)C(C(=O)O)=CC[C@H]2c2ccc3c(c2)OCO3)cc1	rCAG binder-1 83 | rCAG bind conf 82 | dCAG dye counter 46
Cc1occc1-c1nnc(SCC(=O)NCc2ccc(Cl)cc2)n1-c1ccccc1	none (no result: FAS-TE inh, GRIN3A LBD mod, NadD block)
CN(c1ccc(Cl)cc1)S(=O)(=O)c1nnc(NC(=O)c2ccco2)s1	rCAG binder-1 38.7 | rCAG bind conf inactive | dCAG dye counter 7.4
